# Test results taken from PubChem BioAssay (NCATS).
# Inconclusive results are not listed. Where a call stands in place of a potency, no number is given. Activity calls are given as the source filed them. Calls follow the shape of the dose curve; as a rule, active = well fitted inhibition curve with a large enough effect; inconclusive = small, poorly fitted or top-dose-only effect; inactive = flat fitted curve, though single readings scatter.
# How the values were obtained:
# Experiment in all cases: qHTS profiling for inhibitors of Plasmodium falciparum proliferation (AID 504749); also: nearly all actives have a fitted effect of over 60% in size
# Settings in all cases: P. falciparum in erythrocytes, SYBR Green DNA, 72 h; series mostly up to 28.7 µM
# CP252 = test system: CP252
# Summary of the method: (§1)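 SYBR Green fluorescence of parasite DNA, read after lysis and overnight dark incubation, measured growth over 72 h in erythrocyte culture at 0.3% parasitemia and 2.5% hematocrit. Data normalised to DMSO and 0.29 uM artemisinin, with plate-drift correction.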
# CP256 = test system: CP256
# Summary of the method: as §1
# CP260 = test system: CP260
# Summary of the method: as §1
# CP262 = test system: CP262
# Summary of the method: as §1
# CP265 = test system: CP265
# Summary of the method: as §1
# CP266 = test system: CP266
# Summary of the method: as §1
# CP268 = test system: CP268
# Summary of the method: as §1
# CP269 = test system: CP269
# Summary of the method: as §1
# CP286 = test system: CP286
# Summary of the method: as §1
# CP291 = test system: CP291
# Summary of the method: as §1
# CP297 = test system: CP297
# Summary of the method: as §1
# CP305 = test system: CP305
# Summary of the method: as §1
# CP315 = test system: CP315
# Summary of the method: as §1
# CP325 = test system: CP325
# Summary of the method: as §1
# CP329 = test system: CP329
# Summary of the method: as §1
# CP335 = test system: CP335
# Summary of the method: as §1
# DFO2036 = test system: DFO2036
# Summary of the method: as §1
# DIV14 = test system: DIV14
# Summary of the method: as §1
# DIV17 = test system: DIV17
# Summary of the method: as §1
# DIV30 = test system: DIV30
# Summary of the method: as §1
# Potency is read from the fitted curve at half-maximal effect.
Structure (SMILES),Potency (CP252),Potency (CP256),Potency (CP260),Potency (CP262),Potency (CP265),Potency (CP266),Potency (CP268),Potency (CP269),Potency (CP286),Potency (CP291),Potency (CP297),Potency (CP305),Potency (CP315),Potency (CP325),Potency (CP329),Potency (CP335),Potency (DFO2036),Potency (DIV14),Potency (DIV17),Potency (DIV30)
CCCCCCCCCCCC[n+]1ccc2ccccc2c1,708 nM (active),562 nM (active),631 nM (active),379 nM (active),1120 nM (active),1690 nM (active),1350 nM (active),757 nM (active),224 nM (active),1200 nM (active),1070 nM (active),757 nM (active),1070 nM (active),1200 nM (active),601 nM (active),953 nM (active),562 nM (active),757 nM (active),953 nM (active),1350 nM (active)
O=C1C(=O)c2ncccc2-c2cccnc21,2510 nM (active),1000 nM (active),891 nM (active),6010 nM (active),891 nM (active),849 nM (active),1510 nM (active),1200 nM (active),1000 nM (active),1690 nM (active),1070 nM (active),1200 nM (active),2690 nM (active),1900 nM (active),1200 nM (active),536 nM (active),1000 nM (active),953 nM (active),953 nM (active),1510 nM (active)
Cc1c(C)c2c(c(C)c1O)CC[C@@](C)(CCC[C@H](C)CCC[C@H](C)CCCC(C)C)O2,inactive,inactive,inactive,inactive,inactive,inactive,inactive,inactive,inactive,inactive,inactive,inactive,inactive,inactive,inactive,inactive,inactive,inactive,inactive,inactive
COC(F)(F)C(Cl)Cl,inactive,inactive,inactive,inactive,inactive,inactive,inactive,inactive,inactive,inactive,inactive,inactive,inactive,inactive,inactive,inactive,inactive,inactive,inactive,inactive
CCCCC(C)(O)C/C=C/[C@H]1[C@H](O)CC(=O)[C@@H]1CCCCCCC(=O)OC (some centres undefined),inactive,inactive,inactive,inactive,inactive,inactive,inactive,inactive,inactive,inactive,inactive,inactive,inactive,inactive,inactive,inactive,inactive,inactive,inactive,inactive
COc1ccc2c3c1O[C@H]1C[C@@H](O)C=C[C@@]31CCN(C)C2,inactive,inactive,inactive,inactive,inactive,inactive,inactive,inactive,inactive,inactive,inactive,inactive,inactive,inactive,inactive,inactive,inactive,inactive,inactive,inactive
Cc1ccccc1,inactive,inactive,inactive,inactive,inactive,inactive,inactive,inactive,inactive,inactive,inactive,inactive,inactive,inactive,inactive,inactive,inactive,inactive,inactive,inactive
C[C@]12O[C@H](C[C@]1(O)CO)n1c3ccccc3c3c4c(c5c6ccccc6n2c5c31)CNC4=O,316 nM (active),398 nM (active),224 nM (active),426 nM (active),447 nM (active),675 nM (active),536 nM (active),269 nM (active),224 nM (active),338 nM (active),379 nM (active),601 nM (active),426 nM (active),536 nM (active),426 nM (active),239 nM (active),316 nM (active),120 nM (active),135 nM (active),269 nM (active)
Nc1ncnc2c1ncn2[C@@H]1O[C@H](COP(=O)(O)OP(=O)(O)OP(=O)(O)O)[C@@H](O)[C@H]1O,inactive,inactive,inactive,inactive,inactive,–,inactive,inactive,inactive,inactive,inactive,inactive,inactive,inactive,inactive,inactive,inactive,inactive,inactive,inactive
O=S(=O)(O)O,inactive,inactive,inactive,inactive,inactive,–,inactive,inactive,inactive,inactive,inactive,inactive,inactive,inactive,inactive,inactive,inactive,inactive,inactive,inactive
CCCCCCCC(=O)O,inactive,inactive,inactive,inactive,inactive,inactive,inactive,inactive,inactive,–,inactive,inactive,inactive,inactive,inactive,inactive,inactive,inactive,inactive,inactive
CCCCCCCC/C=C\CCCCCCCC(=O)O,inactive,inactive,inactive,inactive,inactive,inactive,inactive,inactive,inactive,inactive,inactive,inactive,inactive,inactive,inactive,inactive,inactive,inactive,inactive,inactive
COC(=O)[C@H]1[C@H]2C[C@@H]3c4[nH]c5ccccc5c4CCN3C[C@H]2C[C@@H](OC(=O)c2cc(OC)c(OC)c(OC)c2)[C@@H]1OC,398 nM (active),398 nM (active),282 nM (active),1200 nM (active),398 nM (active),1070 nM (active),601 nM (active),675 nM (active),282 nM (active),675 nM (active),190 nM (active),849 nM (active),849 nM (active),757 nM (active),151 nM (active),151 nM (active),355 nM (active),190 nM (active),239 nM (active),135 nM (active)
Cc1cc(C(=O)NNCc2ccccc2)no1,inactive,inactive,inactive,inactive,inactive,inactive,inactive,inactive,inactive,inactive,inactive,inactive,inactive,inactive,inactive,inactive,inactive,inactive,inactive,inactive
CCNC(=O)[C@@H]1CCCN1C(=O)[C@H](CCCN=C(N)N)NC(=O)[C@H](CC(C)C)NC(=O)[C@@H](Cc1c[nH]c2ccccc12)NC(=O)[C@H](Cc1ccc(O)cc1)NC(=O)[C@H](CO)NC(=O)[C@H](Cc1c[nH]c2ccccc12)NC(=O)[C@H](Cc1cnc[nH]1)NC(=O)[C@@H]1CCC(=O)N1,11200 nM (active),12600 nM (active),3550 nM (active),–,7940 nM (active),13500 nM (active),8490 nM (active),7570 nM (active),3160 nM (active),7570 nM (active),6750 nM (active),7570 nM (active),15100 nM (active),12000 nM (active),8490 nM (active),4780 nM (active),5620 nM (active),953 nM (active),953 nM (active),1690 nM (active)
CCOc1ccc(N=Nc2ccc(N)cc2N)cc1,inactive,inactive,inactive,inactive,inactive,inactive,inactive,inactive,inactive,inactive,inactive,inactive,inactive,inactive,inactive,inactive,inactive,–,–,inactive
Cc1ccccc1OCC(O)CNCCOc1ccc(C(N)=O)cc1 (centres undefined),inactive,inactive,inactive,inactive,inactive,inactive,inactive,inactive,inactive,inactive,inactive,inactive,inactive,inactive,inactive,inactive,inactive,inactive,–,inactive
O=C(O)CCC(=O)C(=O)O,inactive,inactive,inactive,inactive,inactive,inactive,inactive,inactive,inactive,–,inactive,inactive,inactive,inactive,inactive,inactive,inactive,inactive,inactive,inactive
O=C(O)c1cc(O)c2c(c1)[O][Bi][O]2,inactive,inactive,inactive,inactive,inactive,–,inactive,inactive,inactive,inactive,inactive,inactive,inactive,inactive,inactive,–,inactive,inactive,–,inactive
CCOc1ccc2c(c1)C(C)=CC(C)(C)N2,inactive,inactive,inactive,inactive,–,inactive,inactive,inactive,inactive,inactive,inactive,inactive,inactive,inactive,inactive,–,inactive,inactive,inactive,inactive
CO[C@H]1C[C@@H]2CC[C@@H](C)[C@@](O)(O2)C(=O)C(=O)N2CCCC[C@H]2C(=O)O[C@H]([C@H](C)C[C@@H]2CC[C@@H](OCCO)[C@H](OC)C2)CC(=O)[C@H](C)/C=C(\C)[C@@H](O)[C@@H](OC)C(=O)[C@H](C)C[C@H](C)/C=C/C=C/C=C/1C,1260 nM (active),3550 nM (active),2000 nM (active),3010 nM (active),1120 nM (active),6010 nM (active),4260 nM (active),4260 nM (active),3160 nM (active),4260 nM (active),3790 nM (active),4780 nM (active),4260 nM (active),4780 nM (active),4780 nM (active),1510 nM (active),1410 nM (active),1690 nM (active),1690 nM (active),1510 nM (active)
CC1(C)C(C=C(Cl)Cl)C1C(=O)OCc1cccc(Oc2ccccc2)c1 (centres undefined),inactive,inactive,inactive,inactive,inactive,inactive,inactive,inactive,–,inactive,inactive,inactive,inactive,inactive,inactive,inactive,inactive,inactive,inactive,inactive
Nc1c(Br)cc(Br)cc1CNC1CCC(O)CC1 (centres undefined),inactive,inactive,inactive,inactive,inactive,inactive,inactive,inactive,–,inactive,inactive,inactive,inactive,inactive,inactive,–,inactive,inactive,inactive,inactive
